Bioassay records deposited in PubChem BioAssay by The Scripps Research Institute Molecular Screening Center.
A selection: hits, their analogues and other compounds. The true share with any hit is near 3.4%.
MITF inh = blocks human microphthalmia-associated transcription factor. O75030. AlphaScreen MITF homodimerization, bead proximity signal. inhibition, % at 2.6 µM. actives 0.91% (n = 650,000). AID 1259374; in the data active means inhibition above about 50%;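 further: 0% = vehicle wells with protein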
FBW7 act = human FBW7 E3 ligase activation, primary screen. Q969H0. AlphaScreen FBW7–phospho-cyclin E peptide binding, activator screen. normalized activity (activation), % at 26.1 µM. actives 0.13% (n = 650,000); in the data active means normalized activity above about 1.9%;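 further: purified mutant Fbw7 with reduced substrate affinity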
Target sequence (Q969H0 whole entry, looked up): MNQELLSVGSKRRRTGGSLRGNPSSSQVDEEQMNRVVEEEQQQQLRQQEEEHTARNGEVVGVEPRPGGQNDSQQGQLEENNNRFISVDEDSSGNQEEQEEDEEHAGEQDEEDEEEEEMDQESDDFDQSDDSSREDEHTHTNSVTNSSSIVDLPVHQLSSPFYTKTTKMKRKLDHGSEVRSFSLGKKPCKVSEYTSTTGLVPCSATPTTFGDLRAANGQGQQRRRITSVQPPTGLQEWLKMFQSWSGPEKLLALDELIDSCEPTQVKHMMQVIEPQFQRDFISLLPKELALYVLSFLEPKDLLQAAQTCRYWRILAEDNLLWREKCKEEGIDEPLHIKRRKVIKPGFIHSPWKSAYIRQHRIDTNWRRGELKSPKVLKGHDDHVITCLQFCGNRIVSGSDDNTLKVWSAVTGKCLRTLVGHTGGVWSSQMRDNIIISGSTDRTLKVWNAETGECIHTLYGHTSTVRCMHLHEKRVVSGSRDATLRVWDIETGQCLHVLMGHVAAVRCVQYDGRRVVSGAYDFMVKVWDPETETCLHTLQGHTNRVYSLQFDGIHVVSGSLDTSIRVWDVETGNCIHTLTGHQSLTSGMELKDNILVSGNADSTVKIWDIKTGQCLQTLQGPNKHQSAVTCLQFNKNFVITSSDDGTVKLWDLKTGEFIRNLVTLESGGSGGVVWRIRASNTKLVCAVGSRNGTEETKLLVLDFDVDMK
TEAD-YAP block = TEAD-YAP interaction inhibition | HEK-TIYL cells, TEAD-Gal4/YAP UAS-luciferase luminescence | inhibition, % at 9.12 µM | actives 1.4% (n = 640,000); in the data active means inhibition above about 32%;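 further: 0% = median of test compound wells and 100% = reference inhibitor wells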
GPR151 activ = activates the human receptor GPR151; Q8TDV0; PathHunter beta-arrestin GPR151 cells, luminescence; activation, % at 11.2 µM; actives 1% (n = 650,000); AID 1508602; in the data active means activation above about 4.9%;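 further: 0% = median of compound wells and 100% = cells with positive control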
MITF inh conf = human MITF inhibition, confirmation. shares compounds with MITF inh. AlphaScreen MITF homodimerization, biotin/His-MITF beads. inhibition, % at 2.6 µM. actives 16% (n = 4,700). AID 1259372;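 active means inhibition above a cutoff derived from the DMSO control wells, cut at about 28% in these data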;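 further: 0% = MITF dimer wells with DMSO only; inhibitors lower the bead chemiluminescence by keeping MITF from dimerizing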
AlphaScreen DR = counter-screen: compounds optically interfering with AlphaScreen; shares compounds with MITF inh; AlphaScreen optical interference counterscreen, cell-free; IC50, µM; actives 6% (n = 480); AID 1259373; call rule not given here
AlphaScreen intf2 = AlphaScreen optical interference, counter-screen; shares compounds with MITF inh; LysRS AlphaScreen counterscreen, signal interference, triplicate; inhibition, % at 2.6 µM; actives 7.6% (n = 4,700); AID 1259376;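 active means inhibition above a cutoff derived from the DMSO control wells, cut at about 30% in these data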
Starred values were filed as active, the others as inactive; x = no result shown.

SMILES	MITF inh	FBW7 act	TEAD-YAP block	GPR151 activ	MITF inh conf	AlphaScreen intf2	others
O=C1N[C@H](CO)C(=O)N2CCN(C(=O)c3ccccc3)C[C@H]12	-12	1	6	-4	x	x
Cc1nc(-c2ccc(NC(=O)c3ccc(C)c(C)c3)cc2)cs1	2	0	-64	-1	x	x
OCCN1CCN(Cc2ccc(O)cc2)CC1	86*	0	-3	0	4	11
O=C(Nc1cccc(-c2nc3ccccc3s2)c1)c1ccccc1[N+](=O)[O-]	-3	0	-33	1	x	x
COc1cccc(C(=O)N2CCN(Cc3ccc(Br)cc3)CC2)c1	61*	0	8	0	21	9
COc1ccc(S(=O)(=O)N2CCC(N3CCOCC3)CC2)cc1	54*	0	3	1	8	9
CC(O)CNc1nc2c(c(=O)n(Cc3ccccc3F)c(=O)n2C)n1C (configuration not stated)	61*	0	0	0	6	11
Cc1ccc(CC(=O)NCc2ccc(C)n2C)cc1C	-56	0	2	3	x	x
Cc1[nH]ncc1-c1ccc(NC(=O)[C@@H]2Cc3ccccc3CN2)c(OCCN(C)C)c1	67*	0	-4	-1	6	9
Cc1ccc(C)c(NC(=O)CSc2nnc3cc(C)c4ccccc4n23)c1	0	0	-1	0	x	x
CC12COC3(C(=O)Nc4cccc(Cl)c4)CC1CCC32C (configuration not stated)	-2	0	-13	-1	x	x
O=C(CC(NCc1ccccn1)C(=O)O)Nc1cc(Cl)ccc1Cl (configuration not stated)	104*	0	-6	1	75*	100*
CN(CCc1ccccn1)Cc1cccc(F)c1	73*	0	-6	0	7	19
COc1ccccc1CN1CCN(Cc2ccc(OC)c(OC)c2)CC1	62*	0	-1	0	7	13
OC(CNCC(c1ccco1)N1CCCC1)COCc1ccccc1Cl (configuration not stated)	61*	0	12	0	-11	1
Cc1cc(C(C)(C)C)ccc1OCCCN1CCN(C)CC1	63*	0	-4	1	16	3
COc1cc(Nc2nc(N3CCC(N4CCOCC4)CC3)nc3c2ncn3-c2ccsc2)cc(OC)c1OC	6	0	5	1	x	x
O=c1c2ccccc2nc(SCc2cccc(Cl)c2)n1Cc1cccs1	14	0	-16	-1	x	x
CSc1ccccc1NC(=O)CNC(=O)c1c[nH]c2ccccc12	6	0	1	0	x	x
Cc1cccc(NCc2ccncc2)c1	77*	0	5	-1	21	20
N#CC1=C(N)Oc2n[nH]c(-c3ccccc3)c2C1c1c(F)cccc1Cl (configuration not stated)	5	0	14	1	x	x
COc1ccc2ccccc2c1C1NC(=S)NC(C)=C1C(C)=O (configuration not stated)	7	0	1	-2	x	x
Cc1cc(Br)ccc1OCCOCCn1ccnc1	63*	0	-6	-2	3	8
c1ccc(C(CN2CCOCC2)c2ccccc2)cc1	57*	0	-8	-1	-9	2
c1coc(CN2CCN(C3CCCCCC3)CC2)c1	74*	0	12	1	0	5
SMILES	MITF inh	FBW7 act	TEAD-YAP block	GPR151 activ	MITF inh conf	AlphaScreen intf2	others
Cc1cccc(-n2nc([N+](=O)[O-])c(=Nc3cccc(Cl)c3)n2O)c1	56*	0	16	0	0	0
COc1ccc(C[C@@H]2NC(=O)[C@H]3CN(C(=O)NC4CCCCC4)CCN3C2=O)cc1	73*	1	7	1	62*	-4	AlphaScreen DR=>6.5
CC(C)[C@H]1NC(=O)[C@H]2CN(C(=O)NC3CCCCC3)CCN2C1=O	76*	0	5	1	72*	-12	AlphaScreen DR=>6.5
COc1ccccc1-n1sc2c(c1=S)-c1ccc(C)cc1NC2(C)C	4	0	3	0	x	x
CCOc1cc(CN2CCN(C(=O)c3cccc(F)c3)CC2)ccc1OC	47	0	6	1	x	x
CCc1ccc(C2(C)CC(C)(C)N(C(=O)CN3C(=O)c4ccccc4C3=O)c3ccccc32)cc1 (configuration not stated)	-4	0	9	1	x	x
O=C(NC1CCCCC1)c1ccccc1C(F)(F)F	8	0	-4	-1	x	x
CC(=O)OCCCNc1cc(Sc2nc3ccccc3[nH]2)c2nonc2c1[N+](=O)[O-]	13	0	-10	-3	x	x
COc1ccccc1CNC(=O)C1CCC(Cn2c(=S)[nH]c3ccccc3c2=O)CC1 (configuration not stated)	53*	0	-17	2	-3	4
Clc1ccc(OCCOCCn2cncn2)cc1Cl	80*	0	-3	-2	8	21
c1ccc(COc2ccc(OCCCN3CCNCC3)cc2)cc1	62*	0	58*	1	1	5
CCOC(=O)N1CCN(S(=O)(=O)c2ccc(C3CCCCC3)cc2)CC1	9	0	0	-1	x	x
CCN(CC)c1nc(NCCOc2ccccc2)nc(Nc2cccc(N(C)C)c2)n1	61*	0	-6	-1	7	6
O=C(Cc1cn2ccsc2n1)N/N=C/c1ccc([N+](=O)[O-])o1	70*	-1	19	-1	92*	40*
Cc1cccc(NCc2ccc(O)c3ncccc23)n1	74*	-1	6	0	53*	91*
CCOC(=O)CNC(=O)c1sc2cc(C)ccc2c1Cl	15	1	12	-1	x	x
O=C(COc1ccccc1F)Nc1nccs1	6	0	-1	-8	x	x
Cc1nc2ccccc2nc1CN1Cc2ccccc2OC(C)C1 (configuration not stated)	4	0	7	-1	x	x
COc1ccccc1Nc1nc(NCc2ccco2)c2ccccc2n1	-7	0	4	-1	x	x
COc1ccc(C(=O)Oc2ccc(Cl)cc2)cc1S(=O)(=O)N1CCOCC1	2	0	-2	-1	x	x
CC1CCCCN1C(=O)CSc1nnc(C2CCCCC2)o1 (configuration not stated)	4	0	5	1	x	x
COc1ccc2c(c1)C(Cl)=C(C=O)CO2	9	0	10	-1	x	x
